# Data: the supplement of paper PMC4466140
# Target: AgAbp1
# Assay: SPOT peptide array binding signal intensity (averaged, normalized) (arbitrary units (background-subtracted, floor 0; scale differs between SH3 domains)); higher = stronger binding of the SH3 domain to the peptide
# How it was run: (§1)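 E. coli BL21(DE3) was used to express GST-fused SH3 domains from four yeast species, which were then purified on glutathione Sepharose. These were incubated at 10 μg/ml in TBS-based blocking buffer overnight at 4°C on cellulose membranes carrying synthetic 15-mer peptides, in which cysteines were replaced by serines. Binding signal is the replicate average of normalized, background-subtracted spot intensity, in arbitrary units that differ between domains.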
row,Binder,SPOT peptide array binding signal intensity
1,QLMKNLPKIPLLNDI,≤ 0

# Target: AgBbc1
# Assay: as above
# How it was run: as §1
row,Binder,SPOT peptide array binding signal intensity
1,QLMKNLPKIPLLNDI,5.5

# Target: AgBem1-D1
# Assay: as above
# How it was run: as §1
row,Binder,SPOT peptide array binding signal intensity
1,QLMKNLPKIPLLNDI,301

# Target: AgBzz1-D1
# Assay: as above
# How it was run: as §1
row,Binder,SPOT peptide array binding signal intensity
1,QLMKNLPKIPLLNDI,20

# Target: AgBzz1-D2
# Assay: as above
# How it was run: as §1
row,Binder,SPOT peptide array binding signal intensity
1,QLMKNLPKIPLLNDI,36.5

# Target: AgCyk3
# Assay: as above
# How it was run: as §1
row,Binder,SPOT peptide array binding signal intensity
1,QLMKNLPKIPLLNDI,≤ 0

# Target: AgFus1
# Assay: as above
# How it was run: as §1
row,Binder,SPOT peptide array binding signal intensity
1,QLMKNLPKIPLLNDI,336

# Target: AgHof1
# Assay: as above
# How it was run: as §1
row,Binder,SPOT peptide array binding signal intensity
1,QLMKNLPKIPLLNDI,113

# Target: AgHse1
# Assay: as above
# How it was run: as §1
row,Binder,SPOT peptide array binding signal intensity
1,QLMKNLPKIPLLNDI,229

# Target: AgLsb1
# Assay: as above
# How it was run: as §1
row,Binder,SPOT peptide array binding signal intensity
1,QLMKNLPKIPLLNDI,1.75

# Target: AgLsb4
# Assay: as above
# How it was run: as §1
row,Binder,SPOT peptide array binding signal intensity
1,QLMKNLPKIPLLNDI,16.5

# Target: AgMyo5
# Assay: as above
# How it was run: as §1
row,Binder,SPOT peptide array binding signal intensity
1,QLMKNLPKIPLLNDI,2.75

# Target: AgNbp2
# Assay: as above
# How it was run: as §1
row,Binder,SPOT peptide array binding signal intensity
1,QLMKNLPKIPLLNDI,120

# Target: AgRvs167
# Assay: as above
# How it was run: as §1
row,Binder,SPOT peptide array binding signal intensity
1,QLMKNLPKIPLLNDI,1.67

# Target: AgSho1
# Assay: as above
# How it was run: as §1
row,Binder,SPOT peptide array binding signal intensity
1,QLMKNLPKIPLLNDI,3070

# Target: AgSla1-D1-D2
# Assay: as above
# How it was run: as §1
row,Binder,SPOT peptide array binding signal intensity
1,QLMKNLPKIPLLNDI,≤ 0

# Target: AgSla1-D3
# Assay: as above
# How it was run: as §1
row,Binder,SPOT peptide array binding signal intensity
1,QLMKNLPKIPLLNDI,2.75

# Target: CaAbp1-D1
# Assay: as above
# How it was run: as §1
row,Binder,SPOT peptide array binding signal intensity
1,QLMKNLPKIPLLNDI,9.5

# Target: CaAbp1-D2
# Assay: as above
# How it was run: as §1
row,Binder,SPOT peptide array binding signal intensity
1,QLMKNLPKIPLLNDI,46

# Target: CaBbc1
# Assay: as above
# How it was run: as §1
row,Binder,SPOT peptide array binding signal intensity
1,QLMKNLPKIPLLNDI,14.5

# Target: CaBem1-D1
# Assay: as above
# How it was run: as §1
row,Binder,SPOT peptide array binding signal intensity
1,QLMKNLPKIPLLNDI,187

# Target: CaBzz1-D1
# Assay: as above
# How it was run: as §1
row,Binder,SPOT peptide array binding signal intensity
1,QLMKNLPKIPLLNDI,222

# Target: CaBzz1-D2
# Assay: as above
# How it was run: as §1
row,Binder,SPOT peptide array binding signal intensity
1,QLMKNLPKIPLLNDI,121

# Target: CaCyk3
# Assay: as above
# How it was run: as §1
row,Binder,SPOT peptide array binding signal intensity
1,QLMKNLPKIPLLNDI,4

# Target: CaFus1
# Assay: as above
# How it was run: as §1
row,Binder,SPOT peptide array binding signal intensity
1,QLMKNLPKIPLLNDI,670

# Target: CaHof1
# Assay: as above
# How it was run: as §1
row,Binder,SPOT peptide array binding signal intensity
1,QLMKNLPKIPLLNDI,2.75

# Target: CaHse1
# Assay: as above
# How it was run: as §1
row,Binder,SPOT peptide array binding signal intensity
1,QLMKNLPKIPLLNDI,168

# Target: CaLsb1
# Assay: as above
# How it was run: as §1
row,Binder,SPOT peptide array binding signal intensity
1,QLMKNLPKIPLLNDI,2.5

# Target: CaLsb4
# Assay: as above
# How it was run: as §1
row,Binder,SPOT peptide array binding signal intensity
1,QLMKNLPKIPLLNDI,590

# Target: CaMyo5
# Assay: as above
# How it was run: as §1
row,Binder,SPOT peptide array binding signal intensity
1,QLMKNLPKIPLLNDI,83.8

# Target: CaNbp2
# Assay: as above
# How it was run: as §1
row,Binder,SPOT peptide array binding signal intensity
1,QLMKNLPKIPLLNDI,355

# Target: CaRvs167
# Assay: as above
# How it was run: as §1
row,Binder,SPOT peptide array binding signal intensity
1,QLMKNLPKIPLLNDI,19.5

# Target: CaRvs167-3
# Assay: as above
# How it was run: as §1
row,Binder,SPOT peptide array binding signal intensity
1,QLMKNLPKIPLLNDI,≤ 0

# Target: CaSho1
# Assay: as above
# How it was run: as §1
row,Binder,SPOT peptide array binding signal intensity
1,QLMKNLPKIPLLNDI,1860

# Target: CaSla1-D1-D2
# Assay: as above
# How it was run: as §1
row,Binder,SPOT peptide array binding signal intensity
1,QLMKNLPKIPLLNDI,384

# Target: CaSla1-D3
# Assay: as above
# How it was run: as §1
row,Binder,SPOT peptide array binding signal intensity
1,QLMKNLPKIPLLNDI,205

# Target: ScAbp1
# Assay: as above
# How it was run: as §1
row,Binder,SPOT peptide array binding signal intensity
1,QLMKNLPKIPLLNDI,≤ 0

# Target: ScBbc1
# Assay: as above
# How it was run: as §1
row,Binder,SPOT peptide array binding signal intensity
1,QLMKNLPKIPLLNDI,3

# Target: ScBem1-D1
# Assay: as above
# How it was run: as §1
row,Binder,SPOT peptide array binding signal intensity
1,QLMKNLPKIPLLNDI,3

# Target: ScBzz1-D1
# Assay: as above
# How it was run: as §1
row,Binder,SPOT peptide array binding signal intensity
1,QLMKNLPKIPLLNDI,15.5

# Target: ScBzz1-D2
# Assay: as above
# How it was run: as §1
row,Binder,SPOT peptide array binding signal intensity
1,QLMKNLPKIPLLNDI,39.5

# Target: ScCyk3
# Assay: as above
# How it was run: as §1
row,Binder,SPOT peptide array binding signal intensity
1,QLMKNLPKIPLLNDI,5

# Target: ScFus1
# Assay: as above
# How it was run: as §1
row,Binder,SPOT peptide array binding signal intensity
1,QLMKNLPKIPLLNDI,526

# Target: ScHof1
# Assay: as above
# How it was run: as §1
row,Binder,SPOT peptide array binding signal intensity
1,QLMKNLPKIPLLNDI,11.2

# Target: ScHse1
# Assay: as above
# How it was run: as §1
row,Binder,SPOT peptide array binding signal intensity
1,QLMKNLPKIPLLNDI,267

# Target: ScLsb1
# Assay: as above
# How it was run: as §1
row,Binder,SPOT peptide array binding signal intensity
1,QLMKNLPKIPLLNDI,5.75

# Target: ScLsb2
# Assay: as above
# How it was run: as §1
row,Binder,SPOT peptide array binding signal intensity
1,QLMKNLPKIPLLNDI,2

# Target: ScLsb3
# Assay: as above
# How it was run: as §1
row,Binder,SPOT peptide array binding signal intensity
1,QLMKNLPKIPLLNDI,292

# Target: ScLsb4
# Assay: as above
# How it was run: as §1
row,Binder,SPOT peptide array binding signal intensity
1,QLMKNLPKIPLLNDI,67.5

# Target: ScMyo3
# Assay: as above
# How it was run: as §1
row,Binder,SPOT peptide array binding signal intensity
1,QLMKNLPKIPLLNDI,25

# Target: ScMyo5
# Assay: as above
# How it was run: as §1
row,Binder,SPOT peptide array binding signal intensity
1,QLMKNLPKIPLLNDI,2.25

# Target: ScNbp2
# Assay: as above
# How it was run: as §1
row,Binder,SPOT peptide array binding signal intensity
1,QLMKNLPKIPLLNDI,217

# Target: ScPex13
# Assay: as above
# How it was run: as §1
row,Binder,SPOT peptide array binding signal intensity
1,QLMKNLPKIPLLNDI,580

# Target: ScRvs167
# Assay: as above
# How it was run: as §1
row,Binder,SPOT peptide array binding signal intensity
1,QLMKNLPKIPLLNDI,5

# Target: ScSho1
# Assay: as above
# How it was run: as §1
row,Binder,SPOT peptide array binding signal intensity
1,QLMKNLPKIPLLNDI,1950

# Target: ScSla1-D1-D2
# Assay: as above
# How it was run: as §1
row,Binder,SPOT peptide array binding signal intensity
1,QLMKNLPKIPLLNDI,319

# Target: ScSla1-D3
# Assay: as above
# How it was run: as §1
row,Binder,SPOT peptide array binding signal intensity
1,QLMKNLPKIPLLNDI,538

# Target: SpAbp1-D1
# Assay: as above
# How it was run: as §1
row,Binder,SPOT peptide array binding signal intensity
1,QLMKNLPKIPLLNDI,2.5

# Target: SpBbc1
# Assay: as above
# How it was run: as §1
row,Binder,SPOT peptide array binding signal intensity
1,QLMKNLPKIPLLNDI,≤ 0

# Target: SpBzz1-D1
# Assay: as above
# How it was run: as §1
row,Binder,SPOT peptide array binding signal intensity
1,QLMKNLPKIPLLNDI,250

# Target: SpBzz1-D2
# Assay: as above
# How it was run: as §1
row,Binder,SPOT peptide array binding signal intensity
1,QLMKNLPKIPLLNDI,10.8

# Target: SpCyk3
# Assay: as above
# How it was run: as §1
row,Binder,SPOT peptide array binding signal intensity
1,QLMKNLPKIPLLNDI,4

# Target: SpHof1
# Assay: as above
# How it was run: as §1
row,Binder,SPOT peptide array binding signal intensity
1,QLMKNLPKIPLLNDI,369

# Target: SpHof1-2
# Assay: as above
# How it was run: as §1
row,Binder,SPOT peptide array binding signal intensity
1,QLMKNLPKIPLLNDI,1050

# Target: SpHof1-3
# Assay: as above
# How it was run: as §1
row,Binder,SPOT peptide array binding signal intensity
1,QLMKNLPKIPLLNDI,970

# Target: SpHse1
# Assay: as above
# How it was run: as §1
row,Binder,SPOT peptide array binding signal intensity
1,QLMKNLPKIPLLNDI,206

# Target: SpLsb1
# Assay: as above
# How it was run: as §1
row,Binder,SPOT peptide array binding signal intensity
1,QLMKNLPKIPLLNDI,1

# Target: SpLsb4
# Assay: as above
# How it was run: as §1
row,Binder,SPOT peptide array binding signal intensity
1,QLMKNLPKIPLLNDI,628

# Target: SpMyo1
# Assay: as above
# How it was run: as §1
row,Binder,SPOT peptide array binding signal intensity
1,QLMKNLPKIPLLNDI,106

# Target: SpNbp2
# Assay: as above
# How it was run: as §1
row,Binder,SPOT peptide array binding signal intensity
1,QLMKNLPKIPLLNDI,88

# Target: SpPex13
# Assay: as above
# How it was run: as §1
row,Binder,SPOT peptide array binding signal intensity
1,QLMKNLPKIPLLNDI,146

# Target: SpRvs167
# Assay: as above
# How it was run: as §1
row,Binder,SPOT peptide array binding signal intensity
1,QLMKNLPKIPLLNDI,22.8

# Target: SpSla1-D1-D2
# Assay: as above
# How it was run: as §1
row,Binder,SPOT peptide array binding signal intensity
1,QLMKNLPKIPLLNDI,20.5

# Target: SpSla1-D3
# Assay: as above
# How it was run: as §1
row,Binder,SPOT peptide array binding signal intensity
1,QLMKNLPKIPLLNDI,251
